In PubChem BioAssay AID489018 (Southern Research Specialized Biocontainment Screening …, 2010):
Screen size: about 2,300 compounds; about 350 (15%) were called active. How the calls were made is not given here. Only a sample is shown. Measured potencies and affinities stand elsewhere.

Experiment: HepG2 cell cytotoxicity, dose response, cytotoxicity control for non-replicating M. tuberculosis project (AID 489018);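 further: HepG2 human liver cells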
Details: series mostly up to 20 µM

SMILES	outcome
O=C(OCc1ccc(Cl)c(Cl)c1)c1ccccn1	inactive
O=C(Nc1sc2c(c1C(=O)O)CCCCC2)c1ccccc1F	inactive
O=C(c1ccc([N+](=O)[O-])o1)N1CCc2ccccc2C1	inactive
O=C(Nc1sc2c(c1C(=O)O)CCCC2)c1ccc(F)cc1	inactive
COc1ccccc1NC(=O)c1ccc([N+](=O)[O-])o1	inactive
COc1cc2c(cc1OC)CN(C(=O)c1ccc([N+](=O)[O-])o1)CC2	inactive
CCOC(=O)COc1ccc2c3c(c(=O)oc2c1C)CCC3	inactive
O=C(COC(=O)c1ccc(Cl)s1)c1ccc[nH]1	inactive
COc1ccccc1OCCNC(=O)c1cc([N+](=O)[O-])cc([N+](=O)[O-])c1	inactive
O=C(OCC(=O)N1CCN(c2ccccc2)CC1)c1ccc2ccccc2n1	inactive
O=C(OCC(=O)c1c[nH]c2ccccc12)c1ccc([N+](=O)[O-])s1	inactive
CCCCCC/C(=N/O)c1ccccn1	inactive
c1ccc(-c2nc(NCCCn3ccnc3)c3ccccc3n2)cc1	inactive
Cc1cccc2cc(C#N)c(NCCCn3ccnc3)nc12	inactive
CC(C)OC(=O)c1cc(C(=O)c2cc(Cl)ccc2O)coc1=N	inactive
O=C1NN(c2ccccc2)C(=O)/C1=C/c1ccc(Sc2ccc(Cl)cc2)o1	inactive
COC(=O)COc1ccc2c(-c3cccc([N+](=O)[O-])c3)cc(=O)oc2c1	inactive
Cc1cc(NC(=O)c2cc([N+](=O)[O-])cc([N+](=O)[O-])c2)no1	inactive
NC(=O)N/N=C\c1cc(Br)ccc1O	inactive
C/C(=N\NC(=O)CCc1ccccc1)C1C(=O)c2ccccc2C1=O	inactive
Cc1cc(C(=O)N/N=C/c2cccc(Cl)c2Cl)no1	inactive
O=C(CCc1ccccc1)NC1C2CC3CC(C2)CC1C3 (stereo not given)	inactive
CN1CC(=O)NC1=NC(=O)C12CC3CC(CC(C3)C1)C2	inactive

SMILES	outcome
O=C(NNC(=O)c1cnccn1)c1ccc(Cl)c(Cl)c1	inactive
Cn1cnc([N+](=O)[O-])c1Sc1ccc(Br)cc1	inactive
CCc1ccc(N2CCN(CCNC(=O)Nc3ccc(OC)cc3)CC2)cc1	inactive
O=c1c2c([N+](=O)[O-])cc([N+](=O)[O-])cc2nc2ccccn12	inactive
O=C(OCc1cccc([N+](=O)[O-])c1)c1ccc2ccccc2n1	inactive
CCOC(=O)C(=O)NC12CC3CC(CC(C3)C1)C2	inactive
O=C(CCCOc1ccccc1)OCn1nnc2ccccc2c1=O	inactive
COc1ccc(NC(=O)Nc2ccc(O)c3ccccc23)cc1	inactive
CCOc1ccc2ccccc2c1/C=N/NC(=O)c1ccncc1	inactive
CCS(=O)(=O)c1ncc(Cl)c(C(=O)Nc2ccc(S(=O)(=O)N(C)c3ccccc3)cc2)n1	inactive
CCOC(=O)c1c(NC(=O)COC(=O)c2ccccn2)sc2c1CCC2	inactive
Clc1ccc(OCCOCCN2CCc3ccccc3C2)c(Cl)c1	inactive
CC(C)OC(=O)C(C)Oc1ccc(C(=O)NCCc2ccccc2)cc1 (stereo not given)	inactive
CC1(C)OC(c2ccccc2)=C/C(=C\C=N\NC(=O)c2ccncc2)O1	inactive
Cc1ccc2nc(N(CCCN(C)C)C(=O)c3ccc4c(c3)CCCC4)sc2c1	inactive
CN(C)CCC(=O)N1c2ccccc2Sc2ccc(Cl)cc21	inactive
CCc1ccc(OCC(=O)NNC(=O)c2cnccn2)c(Br)c1	inactive
O=C(N/N=C\c1ccc(Cl)s1)C1COc2ccccc2O1 (stereo not given)	inactive
Clc1ccc(N=c2ssnc2Cl)nc1	inactive
S=C1SCN(Cc2ccco2)CN1Cc1ccco1	inactive
CN(C)S(=O)(=O)c1ccc(C(=O)Oc2ccccc2)cc1	inactive
CCC(C)[C@H]1CN=C(N)N1CCc1cccc2ccccc12 (stereo not given in full)	inactive
Cc1cc(-c2c(C)[nH]n(-c3ccccc3)c2=O)n[nH]1	inactive

SMILES	outcome
C/C(=N\Nc1nc2ccccc2nc1C)c1ccccc1O	inactive
COc1ccc2oc(=O)c(/C(C)=N/NC(=O)c3ccncc3)cc2c1	inactive
N=c1oc2ccc(Cl)cc2cc1C(=O)NC1CCCCCC1	inactive
O=C(Oc1ccc(F)cc1)c1ccc2c(=O)n3c(nc2c1)CCC3	inactive
Cc1ccc(-c2nnc(SCC#CCOC(=O)c3ccco3)o2)cc1	inactive
CCOC(=O)C1=C(C)C/C(=N\NC(=O)c2ccccc2O)CC1	inactive
Cc1cc(C)nc(Sc2ncnc(N)c2[N+](=O)[O-])n1	inactive
Oc1ccccc1-c1nnc(COc2ccccc2)o1	inactive
CNC(=O)COC(=O)c1ccc(-c2nc3ccccc3s2)s1	inactive
CC(C)N1CCc2c(sc(NC(=O)CCS(=O)(=O)c3ccccc3)c2C#N)C1	inactive
CCCCNC(=O)Nc1nnc(-c2ccc(OCC)cc2)o1	inactive
Cc1ccc(CCC(=O)Nc2ccc(C)c(C)c2)o1	inactive
Cc1ccc(C(=O)Nc2nnc(C3=COCCO3)o2)cc1C	inactive
C/C(=C\C(=O)c1ccc(Br)cc1)NNC(=O)c1ccccc1	inactive
Cc1n[nH]c(=S)n1/N=C/c1ccc(OCc2ccc(Cl)cc2Cl)cc1	inactive
CC(C)(C)c1csc(NC(=O)c2ccccc2O)n1	inactive
O=C(O)c1ccccc1-c1ccccc1C(=O)Nc1nc2ccccc2s1	inactive
Cc1ccc2c(c1)C(=O)C(=O)N2CCCOc1ccccc1	inactive
CCCn1c(NC(=O)c2ccc([N+](=O)[O-])o2)nc2ccccc21	inactive
COC(=O)c1ccc(C(=O)NC2CCCc3c2cnn3-c2cc(F)cc(F)c2)nc1 (stereo not given)	inactive
COC(=O)C1=C(C)N(CC2CC2)C(=NCc2cccc(Cl)c2)N[C@H]1c1ccccc1	inactive
O=C(COC(=O)c1cccc(C(F)(F)F)c1)NCc1ccccc1	inactive
CCOC(=O)COc1cc(N)c(Cl)cc1Cl	inactive

SMILES	outcome
CC(C)C1O/C(=N/C(=O)Nc2ccc(Cl)c(Cl)c2)NC1=O (stereo not given)	inactive
O=c1c2ccccc2sn1-c1ccccc1	inactive
COC(=O)COc1ccc2cc(-c3ccc(OC)cc3)c(=O)oc2c1	inactive
CC(C)(C)NC(=O)C(=O)NNC(=O)c1ccc(C(C)(C)C)cc1	inactive
C#CCSc1nnc(-c2cccc3ccccc23)o1	inactive
O=C(COC(=O)CCc1c[nH]c2ccccc12)NCc1ccc2c(c1)OCO2	inactive
COc1ccc(OC(=O)CCc2c[nH]c3ccccc23)cc1	inactive
O=C(COC(=O)CCc1c[nH]c2ccccc12)NCc1ccc(Cl)cc1	inactive
N#Cc1ccc(COC(=O)CCc2c[nH]c3ccccc23)cc1	inactive
CCc1ccc(NC(=O)C(=O)NNC(=O)COc2cccc(OC)c2)cc1	inactive
O=C(NNc1nc2cc3c(cc2s1)OCCO3)c1ccccc1	inactive
O=[N+]([O-])c1ccc(CNc2cccc(Cl)c2)s1	inactive
CC1=NN(C(=O)c2csc(C)c2C)C(O)(C(F)(F)F)C1 (stereo not given)	inactive
CCOCC(=O)Nc1nc2ccc(C)cc2s1	inactive
CCN(CC)CCSc1nnc2c3cc(C)ccc3n(Cc3ccccc3)c2n1	inactive
O=C(Nc1nc2ccccc2n1CCN1CCCC1)c1ccc(Cl)cc1	inactive
O=C(Nc1nc2ccccc2n1CCN1CCCC1)C1CCCCC1	inactive
Cc1cccc(NC(=O)COC(=O)CCc2c[nH]c3ccccc23)c1	inactive
O=C(COC(=O)c1ccccc1Cl)NCCC1=CCCCC1	inactive
O=c1cc2[nH]c3ccccc3c(=O)n2nc1-c1ccccc1	inactive
CC1CC(C)CN(C(=O)COC(=O)c2ccc([N+](=O)[O-])o2)C1 (stereo not given)	inactive
COc1ccc(S(=O)(=O)NCc2ccc3c(c2)cc(C)n3C)cc1	inactive
COc1ccc(CCCC(=O)NCc2ccccc2)cc1C	inactive

SMILES	outcome
COC(=O)COc1ccc2c(-c3ccc(OC)cc3)cc(=O)oc2c1	inactive
C=C1CCC[C@]2(C)C[C@H]3OC(=O)C(CNC(C)CCCC(C)C)[C@H]3CC12 (stereo not given in full)	inactive
O=C(Oc1ccccc1Cl)c1ccc2c(=O)n3c(nc2c1)CCC3	inactive
CC(/C=C/c1cccc([N+](=O)[O-])c1)=N\NC(=O)c1ccncc1	inactive
COC(=O)COc1cccc(/C=N/NC(=O)CCSc2ccccc2)c1	inactive
CC(/C=C/c1ccccc1)=N\NC(=O)c1ccc2c(c1)OCCO2	inactive
O=C(N/N=C\c1ccccc1OCc1ccccc1)c1ccco1	inactive
Cc1occc1C(=O)N/N=C/c1ccc[nH]1	inactive
O=C(N/N=C/c1ccc[nH]1)c1ccc2c(c1)OCO2	inactive
C/C(=N\NC(=O)c1cccs1)c1ccc2c(c1)OCO2	inactive
Cc1occc1C(=O)N/N=C/C(Br)=C\c1ccccc1	inactive
C/C(Cn1nnc([N+](=O)[O-])n1)=N\NC(=O)c1ccncc1	inactive
COC(=O)CN(C#N)c1nc(SC)nc(N(C)C)n1	inactive
O=C1CCC/C(=N/Nc2ccc(Cl)cc2)C1	inactive
CCOCCOC(=O)c1ccc(NC(=O)C2COc3ccccc3O2)cc1 (stereo not given)	inactive
Cc1cc(Cl)ccc1OC(C)C(=O)Nc1ccc([N+](=O)[O-])cn1 (stereo not given)	inactive
Cc1ccc(C)c(NC(=O)c2cc([N+](=O)[O-])cc([N+](=O)[O-])c2)c1	inactive
O=C(CCc1ccc(Oc2cc([N+](=O)[O-])cc([N+](=O)[O-])c2)cc1)N1CCCCC1	inactive
Cc1ccccc1-n1ncc2c([N+](=O)[O-])cc([N+](=O)[O-])cc21	inactive
Cc1cc(C)n(C(=O)c2ccc([N+](=O)[O-])cc2[N+](=O)[O-])n1	inactive
N/C(=N/OC(=O)c1ccccc1Cl)c1ncc([N+](=O)[O-])s1	inactive
COc1ccc(OC)c(NC(=O)C(=O)NNC(=O)C23CC4CC(CC(C4)C2)C3)c1	inactive
Brc1ccc(-c2ccc(CNCc3ccccn3)o2)cc1	inactive
